The source of these data is ChEMBL document CHEMBL4296182, “CO-ADD screening of NIH NCI Diversity Set V”.

Measured potencies and affinities stand elsewhere.

For this assay, the system named is Candida albicans. To be noted: 20 µM.
With `Cn1nc(N)c2ncc(C(Cl)(Cl)Cl)nc21`, the Inhibition (in general, the relative decrease from the control value, in per cent) came out at 10.5%.

With `CCOC(=O)Nc1ccc2[nH]c(-c3cscn3)nc2c1`, the Inhibition was -2.03%.

For `O=C(O)c1ccccc1C(=O)Nc1ccccc1[N+](=O)[O-]`, the Inhibition was determined as 4.76%.

As for `Cc1cccc(N2CCN(CC(O)COc3ccc(Cl)cc3)CC2)c1` (stereo not drawn), the Inhibition worked out at 0.39%.

As for `O=[N+]([O-])/C=C/c1cc2ccccc2[nH]1`, the Inhibition is 46.8%.

For `c1ccc(Sc2ncnc3ccccc23)cc1`, the Inhibition stood at 2.99%.

Take `CCCCOc1ccc(Nc2cc(Cl)ccc2C(=O)O)cn1`: the Inhibition stood at 10.4%.

On to `Cn1c(=O)c2c(nc(OCCc3ccccc3)n2C)n(C)c1=O`, for which the Inhibition came to 3.96%.

Take `c1ccc(NN(Cc2ccncc2)c2ccccc2)cc1`: the Inhibition was determined as 0.97%.

On to `Nc1ncnc2c1ncn2C=C=CCO`, for which the Inhibition is 1.58%.

For `O=C1c2ccccc2C(=O)c2c(Nc3ccc(CCO)cc3)ccc(O)c21`, the Inhibition is -0.52%.

On to `Cc1ccc(C#CC(C)(O)C(C)(C)C)cn1` (stereo not drawn), for which the Inhibition was found to be 7.24%.

Turning to `CCOc1cc2c(Cl)ncnc2c(OCC)c1OCC`, the Inhibition worked out at 2.82%.

As to `O=C(NC1(N2CCOCC2)CC1)c1ccc(Cl)cc1`, the Inhibition was 2.83%.

Regarding `CS(=O)(=O)Oc1ccc(Br)c2cccnc12`, the Inhibition is 4.07%.

As for `Cc1nnsc1C(=O)NCc1c(F)cccc1Cl`, the Inhibition was -0.57%.

On to `Cc1cccc(NC2=C(C#N)C(=O)NC3(CCCC3)S2)c1`, for which the Inhibition is 11%.

For the compound `CCOC(=O)C(=O)C1C(=O)Nc2ccccc21` (stereo not drawn), the Inhibition amounted to 13.9%.

Regarding `C=CCNC(=S)NCC=C`, the Inhibition turned out to be 1.09%.

Regarding `C=CCOC(=O)/C=C\C(=O)NC(N)=O`, the Inhibition amounted to 7.76%.

Turning to `Cc1ccc(S(=O)(=O)N(C)C)cc1[N+](=O)[O-]`, the Inhibition was determined as 0.81%.

Turning to `COC(=O)C1CC(O)C(O)C(O)C1` (stereo not drawn), the Inhibition came to 1.86%.

Turning to `COc1c(NC=O)c2c(c([N+](=O)[O-])c1OC)C(=O)OC2`, the Inhibition is 5.38%.
